Laboratory results published in PMC4336329 (PLoS ONE, 2015).
Hit rate of the full screen: of about 310,000 compounds, about 14,000 (4.5%) showed an effect of 50% or more. The effect is printed as a negative number. The sample as a whole holds a higher share of strong results than the screen did.
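Also: peak tail current of the secondary pulse compared with the same well before compound.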

The compounds below were run against human ether-à-go-go-related gene (hERG) potassium channel (human, UniProt Q12809) (assay: primary screen, population patch clamp on CHO cells stably expressing hERG; higher = less effect of the substance).
Sequence of human ether-à-go-go-related gene (hERG) potassium channel (Q12809 whole entry, looked up): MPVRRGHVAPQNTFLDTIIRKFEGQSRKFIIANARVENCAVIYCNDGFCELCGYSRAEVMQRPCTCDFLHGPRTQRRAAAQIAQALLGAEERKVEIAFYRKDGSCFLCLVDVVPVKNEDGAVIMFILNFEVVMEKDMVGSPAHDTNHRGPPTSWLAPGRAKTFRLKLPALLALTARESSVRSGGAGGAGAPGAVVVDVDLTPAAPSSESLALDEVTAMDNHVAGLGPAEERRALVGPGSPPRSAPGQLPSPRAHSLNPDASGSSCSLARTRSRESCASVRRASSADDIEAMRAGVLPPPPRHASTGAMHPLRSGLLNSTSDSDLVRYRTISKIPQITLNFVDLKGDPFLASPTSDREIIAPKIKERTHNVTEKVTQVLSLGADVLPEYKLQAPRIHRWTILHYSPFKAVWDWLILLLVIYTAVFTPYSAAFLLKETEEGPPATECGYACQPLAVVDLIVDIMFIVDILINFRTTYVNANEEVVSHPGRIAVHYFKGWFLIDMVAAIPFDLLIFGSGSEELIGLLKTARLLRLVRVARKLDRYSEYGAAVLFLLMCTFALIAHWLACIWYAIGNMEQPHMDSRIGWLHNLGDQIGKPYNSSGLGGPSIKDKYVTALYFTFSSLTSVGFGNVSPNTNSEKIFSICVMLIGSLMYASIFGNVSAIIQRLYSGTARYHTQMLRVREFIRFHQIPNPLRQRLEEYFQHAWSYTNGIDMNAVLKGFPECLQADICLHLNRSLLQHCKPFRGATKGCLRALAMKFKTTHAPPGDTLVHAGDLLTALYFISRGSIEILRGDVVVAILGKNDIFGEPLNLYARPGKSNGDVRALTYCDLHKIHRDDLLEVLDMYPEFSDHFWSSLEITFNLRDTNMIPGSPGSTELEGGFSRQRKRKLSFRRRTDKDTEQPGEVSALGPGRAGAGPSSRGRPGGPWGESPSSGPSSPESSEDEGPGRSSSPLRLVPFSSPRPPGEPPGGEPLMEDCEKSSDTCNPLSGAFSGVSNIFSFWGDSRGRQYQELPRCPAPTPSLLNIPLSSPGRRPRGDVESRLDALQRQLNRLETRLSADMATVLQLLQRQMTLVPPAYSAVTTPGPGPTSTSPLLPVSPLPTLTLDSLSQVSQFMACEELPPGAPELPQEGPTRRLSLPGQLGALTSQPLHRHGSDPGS
`Oc1ccccc1Nc1ccccn1` was tested, and the “hERG current change (%, negative = inhibition) at 10uM” value was 6.88%. In the case of `COc1ccc2c(C(=O)c3ccc(C)cc3)n(CCC(N)=O)[n+]([O-])c2c1`, the “hERG current change (%, negative = inhibition) at 10uM” value is reported as -6.56%. `CC(C)Cn1c(N)c(C(=O)CSc2ncccn2)c(=O)n(C)c1=O` was tested, and the “hERG current change (%, negative = inhibition) at 10uM” value was 6.81%. In the case of `CCCNC(=O)c1ccc(N2CCC3(CC2)CC(c2ccc(Cl)cc2)=NO3)c([N+](=O)[O-])c1`, the “hERG current change (%, negative = inhibition) at 10uM” value is reported as -74.7%. For `O=C(Nc1ccccc1)Nc1ccncc1`, the “hERG current change (%, negative = inhibition) at 10uM” value was 6.4%. For `O=C1C=C(Nc2ccc(Cl)cc2)CC(c2ccc(Cl)cc2)C1` (stereo not drawn), the “hERG current change (%, negative = inhibition) at 10uM” value was -2.27%. `O=C(CCc1nnc2ccc(NCc3ccc(F)cc3)nn12)NC1CCCC1` was tested, and the “hERG current change (%, negative = inhibition) at 10uM” value was -0.461%. With `CC(C)=CCN1CCN(Cc2cccn2-c2ccccn2)CC1CCO` (stereo not drawn) the “hERG current change (%, negative = inhibition) at 10uM” value was -55.4%. With `Cc1cccn2c(=O)c3cc(C(=O)NC4CCCC4)c(=N)n(CCCN4CCOCC4)c3nc12` the “hERG current change (%, negative = inhibition) at 10uM” value was -74.7%. For `COc1ccc2cnn(-c3ccc(OC(F)(F)F)cc3)c(=O)c2c1OC`, the “hERG current change (%, negative = inhibition) at 10uM” value was -6%. With `Nc1nnnn1CC(=O)OCc1cccc(Br)c1` the “hERG current change (%, negative = inhibition) at 10uM” value was -13.8%. With `Cc1cccc(NC(=O)CCN2C(=O)C3C4C=CC(C4)C3C2=O)c1` (stereo not drawn) the “hERG current change (%, negative = inhibition) at 10uM” value was 13.6%. For `COc1ccc(-n2c(=O)c3c4c(sc3n(CC(=O)NCc3ccco3)c2=O)CCC4)c(OC)c1`, the “hERG current change (%, negative = inhibition) at 10uM” value was -4.75%. With `COc1ccc(C)cc1N/C(N)=N/c1nc(C)cc(C)n1` the “hERG current change (%, negative = inhibition) at 10uM” value was -74.4%. With `COC(=O)c1ccc(-n2c(C)cc(C(=O)CSc3cccc[n+]3[O-])c2C)cc1` the “hERG current change (%, negative = inhibition) at 10uM” value was 21.2%. With `Cc1nc(N/N=C/c2ccc(Br)cc2)cc(N2CCOCC2)n1` the “hERG current change (%, negative = inhibition) at 10uM” value was -0.525%. `COc1cc(CN2CCc3c([nH]c4ccccc34)C2)cc(OC)c1` was tested, and the “hERG current change (%, negative = inhibition) at 10uM” value was -55.7%. In the case of `Cc1cccc(NC(=O)c2cc(-c3ccc(C)s3)nc3ccccc23)n1`, the “hERG current change (%, negative = inhibition) at 10uM” value is reported as 5.03%. `S=C(Nc1ccccc1)Nc1nc2ccccc2n1CCOc1ccc(Br)cc1` was tested, and the “hERG current change (%, negative = inhibition) at 10uM” value was 11.6%. `Cc1ccc(C)c(N2CCN(CC(=O)Nc3ccc4[nH]c(=O)[nH]c4c3)CC2)c1` was tested, and the “hERG current change (%, negative = inhibition) at 10uM” value was -3.56%. In the case of `Cc1ccc(NC(=S)N(CCCN2CCOCC2)Cc2ccco2)cc1C`, the “hERG current change (%, negative = inhibition) at 10uM” value is reported as -31.9%. For `Cn1c(NC(=O)c2ccccc2)c(-c2cccs2)c(=O)c2ccccc21`, the “hERG current change (%, negative = inhibition) at 10uM” value was 7.07%. With `COc1cccc(C(=O)N2CCC(N3CC(C)OC(C)C3)CC2)c1.O=C(O)C(=O)O` (stereo not drawn) the “hERG current change (%, negative = inhibition) at 10uM” value was 14.4%. For `CCOc1ccc(N2CC(C(=O)N3CCc4ccccc43)CC2=O)cc1` (stereo not drawn), the “hERG current change (%, negative = inhibition) at 10uM” value was -47.6%. `Nc1c(C(=O)NCc2ccco2)c2nc3ccccc3nc2n1CCN1CCOCC1` was tested, and the “hERG current change (%, negative = inhibition) at 10uM” value was -4.63%. In the case of `CCOC(=O)N1CCC(N2C(=O)c3ccccc3C2Nc2ccc3c(C)cc(=O)oc3c2)CC1` (stereo not drawn), the “hERG current change (%, negative = inhibition) at 10uM” value is reported as -63.8%. With `O=C(Nc1ccccc1Cl)c1sccc1-c1ccccc1` the “hERG current change (%, negative = inhibition) at 10uM” value was -2.39%. `O=C(NC(Cc1ccccc1)C(=O)O)/C(=C\c1ccc(F)cc1)NC(=O)c1ccccc1` (stereo not drawn) was tested, and the “hERG current change (%, negative = inhibition) at 10uM” value was 11.1%. `C[C@@H](CSc1ccc(Br)cc1)CN1CC[C@H](O)CCC1=O` was tested, and the “hERG current change (%, negative = inhibition) at 10uM” value was -12%. In the case of `CCCCNC(=O)c1ccccc1Cl`, the “hERG current change (%, negative = inhibition) at 10uM” value is reported as 21.5%. `Nc1nc(-c2ccc(Cl)cc2)nn1C(=O)c1ccco1` was tested, and the “hERG current change (%, negative = inhibition) at 10uM” value was 23.3%. `O=C1C=C(NCc2ccco2)CC(c2ccc(Cl)cc2)C1` (stereo not drawn) was tested, and the “hERG current change (%, negative = inhibition) at 10uM” value was -61.5%. For `CCCCCCCC(=O)NNC(=O)c1ccc([N+](=O)[O-])cc1`, the “hERG current change (%, negative = inhibition) at 10uM” value was -20.6%. With `Cc1ccc(NC(=O)NC(=O)CN2CCC(C(N)=O)CC2)c(C)c1` the “hERG current change (%, negative = inhibition) at 10uM” value was 12%. `COc1ccc(C(=O)Nc2ccc(C(=O)N3CCCC3)cc2)cc1[N+](=O)[O-]` was tested, and the “hERG current change (%, negative = inhibition) at 10uM” value was -33.2%. With `Cc1nc2ccc(NC(=O)c3nn(CC(C)C)c(=O)c4ccccc34)cc2s1` the “hERG current change (%, negative = inhibition) at 10uM” value was -26%. `Clc1ccc(OCCN2CCCCC2)c(Cl)c1.O=C(O)C(=O)O` was tested, and the “hERG current change (%, negative = inhibition) at 10uM” value was -16.2%. In the case of `CC(=O)c1sc(NC(=O)CCOc2ccccc2)nc1C`, the “hERG current change (%, negative = inhibition) at 10uM” value is reported as 5.9%. With `Clc1ccccc1OCCCCN1CCCCC1` the “hERG current change (%, negative = inhibition) at 10uM” value was -8.1%. For `NC(=O)c1ccccc1NC(=O)NC1CCCCC1`, the “hERG current change (%, negative = inhibition) at 10uM” value was -6.68%. `COc1cc2c(cc1OC)CN(C(=O)c1ccc(S(=O)(=O)N3CCCCCC3)cc1)CC2` was tested, and the “hERG current change (%, negative = inhibition) at 10uM” value was -27.3%. With `O=[N+]([O-])c1cc(/C=N/O)ccc1Oc1cccc(Cl)c1` the “hERG current change (%, negative = inhibition) at 10uM” value was -53.7%. For `CC(=O)Nc1ccc2c(c1)nc(CCN1CCN(C)CC1)n2C`, the “hERG current change (%, negative = inhibition) at 10uM” value was -2.56%. `CCO[C@H]1c2c(ccc3ccc(=O)oc23)OC(C)(C)[C@@H]1O` was tested, and the “hERG current change (%, negative = inhibition) at 10uM” value was 20.9%. `O=C(Nc1ccc2c(c1)OCO2)C1CCN(C(=O)c2ccc(Br)cc2)CC1` was tested, and the “hERG current change (%, negative = inhibition) at 10uM” value was -70.5%. For `O=C(NCCCN1CCN(CCCNC(=O)c2ccccc2F)CC1)c1ccccc1F`, the “hERG current change (%, negative = inhibition) at 10uM” value was -53%. For `COc1cccc(NC(=O)NC2CCN(CC(=O)Nc3ccccc3[N+](=O)[O-])CC2)c1`, the “hERG current change (%, negative = inhibition) at 10uM” value was -39.4%. For `O=C(Nc1ccnn1C1CCN(C(=O)Cc2cccc(Cl)c2)CC1)C1CC1`, the “hERG current change (%, negative = inhibition) at 10uM” value was -7.34%. In the case of `CC(NC(=O)c1ccc([N+](=O)[O-])cc1Cl)C1CC2CCC1C2` (stereo not drawn), the “hERG current change (%, negative = inhibition) at 10uM” value is reported as -58.2%. With `CC1CC(C)CN(S(=O)(=O)N2CCCC(C(=O)NCCCN3CCOCC3)C2)C1` (stereo not drawn) the “hERG current change (%, negative = inhibition) at 10uM” value was 19.1%. In the case of `CN(CCc1ccccn1)C1CCCN(S(=O)(=O)c2ccccc2Cl)C1` (stereo not drawn), the “hERG current change (%, negative = inhibition) at 10uM” value is reported as -46.5%. With `O=C(COC(=O)c1cnccn1)Nc1ccc(Cl)cc1C(F)(F)F` the “hERG current change (%, negative = inhibition) at 10uM” value was 0.684%. `CC1(CCC(=O)N2CCCC(N3CCN(c4ccc(F)cc4)CC3)C2)CC1` (stereo not drawn) was tested, and the “hERG current change (%, negative = inhibition) at 10uM” value was -64.7%. In the case of `Cc1ccc(C)c(N2CCN(C(=O)Nc3ccc4c(c3)N(C)C(=O)CS4)CC2)c1`, the “hERG current change (%, negative = inhibition) at 10uM” value is reported as -21.8%.
